Measurements from PubChem BioAssay.
For some of these results: Entries with a potency or affinity are not part of this list. Active and inactive are the calls of the source.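 How the source made its calls, unless noted: active means primary screen active and over 50% activation in each of two duplicate runs; inactive means the rest.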

Legend:
[1] = tested on: TRPC4 beta (transient receptor potential cation channel C4), mouse; assay: activators of mouse TRPC4 channel, confirmation, cell-based, Fluo4 calcium, HEK293 TRPC4beta/mu-opioid, duplicates, 10 µM (AID 2426;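 active means fluorescence ratio normalized to control raised more than 50% in primary screen plus both repeat runs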); conditions: Fluo4 calcium fluorescence, at 10 µM; stronger effect = higher value
[2] = tested on: transient receptor potential cation channel C4 beta (TRPC4), mouse; assay: activators of mouse TRPC4 channel, confirmation, cell-based, second round, Fluo4, HEK293 TRPC4beta/mu-opioid, 1 µM (AID 2461); conditions: Fluo4 calcium fluorescence, at 1 µM; stronger effect = higher value
[3] = tested on: TRPC4 (transient receptor potential cation channel C4 beta), mouse; assay: positive allosteric modulators of mouse TRPC4, confirmation, cell-based, second round, Fluo-4, HEK293 TRPC4beta/mu-opioid, 1 µM (AID 2554;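 active means primary screen hit whose fluorescence ratio, in both repeats, exceeds the weak agonist control mean by 3 SD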); conditions: DAMGO EC20, Fluo-4 calcium flux, at 1 µM; stronger effect = higher value
[4] = tested on: TRPC4 beta (transient receptor potential cation channel C4), mouse; assay: positive allosteric modulators of mouse TRPC4, confirmation, cell-based, Fluo-4, HEK293 TRPC4beta/mu-opioid (AID 2555;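 active means primary screen hit whose calcium fluorescence ratio, in both repeats, exceeds the weak agonist control mean by 3 SD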); conditions: DAMGO EC20, Fluo-4 calcium flux, at 10 µM; stronger effect = higher value
[5] = target: Short transient receptor potential channel 4 (Mus musculus) (UniProt Q9QUQ5); assay: inhibitors of mouse TRPC4 channel, confirmation, cell-based, Fluo4, HEK293 TRPC4beta/mu-opioid (AID 2636;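 active means calcium signal cut by more than 3 SD below the full-agonist control yet still positive, in both repeats and the earlier primary screen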); conditions: DAMGO, Fluo4 calcium flux, at 10 µM; stronger effect = higher value
Sequence of Short transient receptor potential channel 4 (Mus musculus) (Q9QUQ5 whole entry, looked up): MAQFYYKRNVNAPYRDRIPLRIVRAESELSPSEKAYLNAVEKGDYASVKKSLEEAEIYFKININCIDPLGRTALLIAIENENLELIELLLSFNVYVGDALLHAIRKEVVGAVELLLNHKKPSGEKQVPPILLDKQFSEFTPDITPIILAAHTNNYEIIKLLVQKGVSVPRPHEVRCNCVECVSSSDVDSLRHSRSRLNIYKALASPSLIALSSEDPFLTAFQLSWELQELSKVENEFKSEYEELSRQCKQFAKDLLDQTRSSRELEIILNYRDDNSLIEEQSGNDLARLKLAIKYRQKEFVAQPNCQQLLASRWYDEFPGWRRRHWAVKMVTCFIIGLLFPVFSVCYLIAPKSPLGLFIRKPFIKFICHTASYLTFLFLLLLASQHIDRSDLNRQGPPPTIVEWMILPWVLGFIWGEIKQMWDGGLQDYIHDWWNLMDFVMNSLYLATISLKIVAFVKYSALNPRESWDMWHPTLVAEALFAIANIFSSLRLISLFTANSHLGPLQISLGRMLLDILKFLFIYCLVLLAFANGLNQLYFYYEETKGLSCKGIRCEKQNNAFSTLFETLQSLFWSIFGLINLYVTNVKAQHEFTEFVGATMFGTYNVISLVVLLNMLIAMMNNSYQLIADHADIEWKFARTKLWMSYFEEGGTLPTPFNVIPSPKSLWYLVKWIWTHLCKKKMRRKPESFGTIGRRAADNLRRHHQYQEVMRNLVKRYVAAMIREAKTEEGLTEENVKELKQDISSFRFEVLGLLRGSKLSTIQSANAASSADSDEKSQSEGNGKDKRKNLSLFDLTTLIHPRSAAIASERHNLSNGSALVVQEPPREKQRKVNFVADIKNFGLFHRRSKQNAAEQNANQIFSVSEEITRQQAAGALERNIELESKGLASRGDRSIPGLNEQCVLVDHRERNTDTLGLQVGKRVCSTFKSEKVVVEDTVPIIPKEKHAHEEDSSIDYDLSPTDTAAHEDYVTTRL

[6] = target: Short transient receptor potential channel 4 (Mus musculus) (UniProt Q9QUQ5); assay: inhibitors of mouse TRPC4 channel, confirmation, cell-based, second round, Fluo4, HEK293 TRPC4beta/mu-opioid, 1 µM (AID 2637;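 active means calcium signal ratio cut to more than 3 SD under the fully stimulated control mean yet still positive, in both repeats and the primary screen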); conditions: Fluo4 calcium flux, DAMGO, at 1 µM; stronger effect = higher value
[7] = target: Short transient receptor potential channel 4 (Mus musculus) (UniProt Q9QUQ5); assay: mouse TRPC4 channel activators, dose response, cell-based, HEK293 TRPC4/mu-opioid, Fluo-4 calcium (AID 434937;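 active means primary screen activator hit with a dose response curve and TRPC4 channel activation at any tested dose; inactive means no activation, no dose response, or not a primary hit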)
[8] = target: Short transient receptor potential channel 4 (Mus musculus) (UniProt Q9QUQ5); assay: TRPC4 positive allosteric modulators, dose response, cell-based, HEK293 TRPC4/mu-opioid, Fluo-4 calcium, EC20 DAMGO (AID 434941;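 active means earlier screen potentiator hit that boosts the TRPC4 ion channel at some dose, with a dose response; inactive means no potentiation, no dose response, or not a prior hit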;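 further: calcium entry triggered by an EC20 dose of DAMGO at the co-expressed mu-opioid receptor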)
[9] = target: Short transient receptor potential channel 4 (Mus musculus) (UniProt Q9QUQ5); assay: mouse TRPC4 channel inhibitors, dose response, cell-based, HEK293 TRPC4/mu-opioid, Fluo-4 calcium (AID 434942;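 active means primary screen inhibitor hit that blocks the TRPC4 channel at some tested dose, yielding a dose curve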)
[10] = target: Short transient receptor potential channel 6 (Mus musculus) (UniProt Q61143); assay: inhibition of mouse TRPC6 channel, confirmation, selectivity assay for TRPC4 inhibitor project, cell-based, HEK293, membrane potential dye, duplicate (AID 434948;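 active means active in primary screen and both duplicates, each dropping signal beyond three positive-control SD with fluorescence still positive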); conditions: HEK293 TRPC6, membrane potential dye fluorescence, at 10 µM, stimulated with maximal-effect acetylcholine; stronger effect = higher value
Sequence of Short transient receptor potential channel 6 (Mus musculus) (Q61143 whole entry, looked up): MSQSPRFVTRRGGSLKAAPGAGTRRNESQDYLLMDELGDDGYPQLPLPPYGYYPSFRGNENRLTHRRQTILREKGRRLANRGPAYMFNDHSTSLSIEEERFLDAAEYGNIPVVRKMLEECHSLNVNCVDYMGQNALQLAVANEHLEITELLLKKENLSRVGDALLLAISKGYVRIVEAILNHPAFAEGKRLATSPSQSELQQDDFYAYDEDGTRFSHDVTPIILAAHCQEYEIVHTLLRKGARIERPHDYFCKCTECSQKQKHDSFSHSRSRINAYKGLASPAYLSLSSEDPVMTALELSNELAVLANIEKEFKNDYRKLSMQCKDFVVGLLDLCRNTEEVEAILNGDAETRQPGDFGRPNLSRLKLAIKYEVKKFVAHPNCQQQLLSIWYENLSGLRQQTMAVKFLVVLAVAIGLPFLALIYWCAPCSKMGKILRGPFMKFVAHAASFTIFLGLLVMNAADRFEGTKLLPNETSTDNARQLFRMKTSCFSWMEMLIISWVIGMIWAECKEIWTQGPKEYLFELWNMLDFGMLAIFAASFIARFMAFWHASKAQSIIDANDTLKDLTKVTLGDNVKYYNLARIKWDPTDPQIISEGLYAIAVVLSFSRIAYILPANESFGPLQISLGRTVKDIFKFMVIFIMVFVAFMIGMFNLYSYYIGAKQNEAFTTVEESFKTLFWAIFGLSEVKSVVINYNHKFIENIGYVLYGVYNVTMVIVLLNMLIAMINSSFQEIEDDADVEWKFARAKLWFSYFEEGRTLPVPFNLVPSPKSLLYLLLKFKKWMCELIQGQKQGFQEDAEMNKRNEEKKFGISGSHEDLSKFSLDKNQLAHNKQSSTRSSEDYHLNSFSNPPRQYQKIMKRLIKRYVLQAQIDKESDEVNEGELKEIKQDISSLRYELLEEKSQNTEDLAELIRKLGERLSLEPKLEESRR

[11] = target: Short transient receptor potential channel 6 (Mus musculus) (UniProt Q61143); assay: activation of mouse TRPC6 channel, confirmation, selectivity assay for TRPC4 activator project, cell-based, HEK293, membrane potential dye, duplicate (AID 434950;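 active means membrane potential signal rise above negative control mean plus 3 SD in both duplicates, also active in the earlier TRPC4 screen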); conditions: HEK293 TRPC6, membrane potential fluorescence, at 10 µM; stronger effect = higher value
[12] = target: Short transient receptor potential channel 6 (Mus musculus) (UniProt Q61143); assay: TRPC6 potentiation by TRPC4 potentiator hits, confirmation, selectivity assay for TRPC4 potentiator project, HEK293 cells, membrane potential dye, duplicate (AID 434952;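 active means compound raising the membrane signal above positive-control mean plus 3 SD in both repeats, and a primary screen hit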); conditions: HEK293 TRPC6, membrane potential dye fluorescence, at 10 µM, maximal acetylcholine added after compound; stronger effect = higher value
[13] = target: Short transient receptor potential channel 4 (Mus musculus) (UniProt Q9QUQ5); assay: calcium flux activators in TRPC4/5HT1a cells, counter-screen for TRPC4 activator project, cell-based, second counter screen, HEK293 TRPC4/5HT1a, Fluo-4 (AID 434977;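 active means calcium signal rise above buffer-control mean plus 5 SD in both duplicates, and also a hit in the primary screen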); conditions: Fluo-4 calcium flux, at 10 µM; stronger effect = higher value
[14] = calcium flux inhibitors in TRPC4/5HT1a cells, confirmation, counter-screen for TRPC4 inhibitor project, cell-based, second counter screen, HEK293 TRPC4/5HT1a, Fluo-4 (AID 434978;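 active means primary screen active whose calcium signal fell more than 3 SD beyond the full-serotonin control mean in both duplicate plates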;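 further: serotonin given first at submaximal then at maximal dose after compound preincubation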); conditions: Fluo-4 calcium flux, at 10 µM, serotonin added to trigger calcium flux; stronger effect = higher value
[15] = tested on: TRPC4 (mouse), co-expressed with 5HT1a in HEK293; assay: calcium flux potentiators in TRPC4/5HT1a cells, confirmation, counter-screen for TRPC4 potentiator project, cell-based, second counter screen, HEK293 TRPC4/5HT1a, Fluo-4 (AID 434979;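 active means signal rise over 3 SD above mean of control wells given weak agonist, in both repeats and first screen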); conditions: Fluo-4 calcium flux, at 10 µM, serotonin added at its EC20 dose; stronger effect = higher value
[16] = calcium flux activation in mu-opioid HEK293 cells, confirmation, counter-screen for TRPC4 activator project, cell-based, HEK293 mu-opioid receptor line (AID 449723;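 active means hit in primary screen, with calcium signal over 5 SD above buffer well mean in both duplicates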;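 further: counter screen cells carry the mu-opioid receptor alone and lack TRPC4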); conditions: Fluo-4 calcium fluorescence, at 10 µM; stronger effect = higher value
[17] = calcium flux enhancement in mu-opioid HEK293 cells, confirmation, counter-screen for TRPC4 allosteric potentiator project, cell-based, HEK293 mu-opioid receptor line (AID 449724;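 active means calcium signal rise more than 3 SD above the low-dose agonist control mean, in both duplicate plates and the primary screen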); conditions: Fluo-4 calcium flux, at 10 µM, compound added before EC20 DAMGO stimulus; stronger effect = higher value

SMILES | outcome [1] | outcome [2] | outcome [3] | outcome [4] | outcome [5] | outcome [6] | outcome [7] | outcome [8] | outcome [9] | outcome [10] | outcome [11] | outcome [12] | outcome [13] | outcome [14] | outcome [15] | outcome [16] | outcome [17] | potentiation [4] | potentiation [15] | potentiation [3]
C/C(=N/Nc1ccnc2cc(Cl)ccc12)c1ccc(N)cc1 | inactive | inactive | inactive | inactive | inactive | inactive | inactive | inactive | inactive | inactive | inactive | inactive | inactive | inactive | inactive | inactive | inactive | – | – | –
CCOc1cc(S(=O)(=O)N2CCN(C(=O)c3ccco3)CC2)ccc1F | inactive | inactive | inactive | – | inactive | inactive | inactive | inactive | inactive | inactive | inactive | inactive | inactive | inactive | – | inactive | inactive | 12% (active) | 32% (active) | –
Cc1cc(C)cc(NC(=O)c2nnn(Cc3cc(C)ccc3C)c2N)c1 | inactive | inactive | inactive | – | inactive | inactive | inactive | inactive | inactive | inactive | inactive | inactive | inactive | inactive | – | inactive | inactive | 16% (active) | 27.4% (active) | –
COc1ccc(Cl)c2sc(N(CCN(C)C)C(=O)c3ccc4c(c3)OCCO4)nc12 | inactive | inactive | – | – | inactive | inactive | inactive | inactive | inactive | inactive | inactive | inactive | inactive | inactive | inactive | inactive | inactive | 26% (active) | – | 9% (active)
Cc1cc(OCC(=O)NNC(=S)NC(=O)c2cccs2)ccc1Cl | inactive | inactive | inactive | inactive | inactive | inactive | inactive | inactive | inactive | inactive | inactive | inactive | inactive | inactive | inactive | inactive | inactive | – | – | –
O=C(COc1ccccc1)NC1CCCCCCC1 | inactive | inactive | – | – | inactive | inactive | inactive | inactive | inactive | inactive | inactive | inactive | inactive | inactive | – | inactive | inactive | 33% (active) | 40.7% (active) | 9% (active)
Clc1ccc(N=C2SCC3CCCCN23)cc1 (stereo unspecified) | inactive | inactive | inactive | – | inactive | inactive | inactive | inactive | inactive | inactive | inactive | inactive | inactive | inactive | – | inactive | inactive | 10% (active) | 35.2% (active) | –
NS(=O)(=O)c1ccc(CCNCc2cc(Br)ccc2OCc2ccccc2)cc1 | inactive | inactive | inactive | inactive | inactive | inactive | inactive | inactive | inactive | inactive | inactive | inactive | inactive | inactive | inactive | inactive | inactive | – | – | –
